Experimental findings from PubChem BioAssay are described below.

A short description of assay [1]: yeast TOR pathway RPL19A-GFP modulators, primary screen, cell-based, S. cerevisiae, multiplex flow cytometry (AID 1862; in the data active means percent of DMSO control GFP below about 86%;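 further: lower values mimic rapamycin by blocking the RPL19A rise seen in DMSO cells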). To be noted: S. cerevisiae RPL19A-GFP strain, flow cytometry fluorescence, 3 h; at 10 µM; stronger effect = lower value. On the technique in general: A flow cytometer gives signals particle by particle.
Assay [2] in a line: modulators of MEP2-GFP levels in yeast, primary screen, S. cerevisiae, multiplex flow cytometry (AID 1867;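 active means GFP response, as percent of the DMSO control, above the screen-wide mean plus 3 SD, about 139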;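 further: median GFP channel fluorescence of barcode-gated MEP2-GFP cells measured by flow cytometry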). To be noted: S. cerevisiae MEP2-GFP strain, 3 h, at 10 µM, stronger effect = higher value, 100% means same as DMSO wells.
Assay [3] in a line: modulators of CIT2-GFP expression in yeast, primary screen, S. cerevisiae, GFP fusion, multiplex flow cytometry (AID 1870;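 active means percent response above a set limit, the screen-wide mean plus 3 SD, cut at about 130% in these data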;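 further: barcoded CIT2-GFP strain pooled with four other GFP strains with rapamycin as positive control; median GFP fluorescence per well over plate mean of DMSO wells so 100% = DMSO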). To be noted: 3 h, at 10 µM, stronger effect = higher value.
Assay [4] can be described thus: modulators of LAP4-GFP expression in yeast, primary screen, S. cerevisiae, multiplex flow cytometry (AID 1873;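 active means GFP signal, as percent of the solvent control, above the screen mean plus 3 SD, about 149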). To be noted: 3 h, at 10 µM, stronger effect = higher value.
Assay [5] can be described thus: modulators of AGP1-GFP expression in yeast TOR pathway, primary screen, cell-based, multiplex flow cytometry, S. cerevisiae (AID 1887;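 active means GFP signal above the screen-wide mean plus 3 SD, that is over about 124.5% of the solvent control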;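 further: AGP1-GFP fusion strain of S. cerevisiae within a five-strain barcoded multiplex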). To be noted: 3 h, at 10 µM, stronger effect = higher value.
Assay [6] in a line: inhibitors of CD8+ T cell-vesicle binding, pilot screen, LFA-1/ICAM-1 modulator project, MLPCN validation set, flow cytometry (AID 2523;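 active means response below a set limit, under 55% cells CD8-positive and vesicle-bound, and CD8 cells' 90th-percentile brightness under 279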;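 on vesicle binding response: mean PE anti-B7-1 fluorescence of CD8+ cells relative to row control; 100% = QL9-loaded vesicles with DMSO vehicle in the same plate row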). To be noted: 2C mouse CD8+ T cells, at 7 µM, stronger effect = lower value; double positive events: measured here: CD8+/vesicle+ event percentage.
For assay [7], the target named is Integrin beta-1 (Homo sapiens) + Integrin alpha-4 (Homo sapiens) (UniProt P13612+P05556). As to the kind of experiment: inhibition of HUTS-21 binding to VLA-4, pilot screen, VLA-4 allosteric modulator project, U937 cells, HUTS-21 mAb, flow cytometry, validation set (AID 2674;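 active means inhibition above 50%, about 3 SD of the validation set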;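 further: antibody binding induced by the VLA-4 ligand LDV present at three times its Kd; 0% = LDV ligand with antibody and no compound and 100% = antibody without LDV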). To be noted: HUTS-21 LIBS mAb binding, at 6.7 µM, stronger effect = higher value, binding induced by LDV ligand.
Integrin beta-1 (Homo sapiens) + Integrin alpha-4 (Homo sapiens), sequence (P05556 whole entry, looked up): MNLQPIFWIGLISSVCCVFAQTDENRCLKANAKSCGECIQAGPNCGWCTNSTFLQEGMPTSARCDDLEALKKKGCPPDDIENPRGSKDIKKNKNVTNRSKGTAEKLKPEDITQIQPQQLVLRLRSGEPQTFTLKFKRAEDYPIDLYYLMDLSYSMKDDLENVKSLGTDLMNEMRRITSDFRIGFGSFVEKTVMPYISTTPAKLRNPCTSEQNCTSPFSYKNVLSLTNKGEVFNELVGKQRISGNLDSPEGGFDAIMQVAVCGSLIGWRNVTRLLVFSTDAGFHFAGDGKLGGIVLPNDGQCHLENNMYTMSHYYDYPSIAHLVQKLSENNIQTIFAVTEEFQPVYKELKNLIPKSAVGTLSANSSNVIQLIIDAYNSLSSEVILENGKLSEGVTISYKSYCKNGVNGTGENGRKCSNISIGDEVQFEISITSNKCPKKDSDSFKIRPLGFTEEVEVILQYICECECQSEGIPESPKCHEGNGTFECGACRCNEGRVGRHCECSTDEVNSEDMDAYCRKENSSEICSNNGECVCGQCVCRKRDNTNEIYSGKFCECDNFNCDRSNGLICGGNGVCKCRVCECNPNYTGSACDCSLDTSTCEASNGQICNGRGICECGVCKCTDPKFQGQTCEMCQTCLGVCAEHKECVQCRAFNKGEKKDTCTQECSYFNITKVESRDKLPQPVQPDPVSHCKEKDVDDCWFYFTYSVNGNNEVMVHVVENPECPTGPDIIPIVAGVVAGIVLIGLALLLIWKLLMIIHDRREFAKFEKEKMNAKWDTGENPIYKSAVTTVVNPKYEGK
Integrin beta-1 (Homo sapiens) + Integrin alpha-4 (Homo sapiens), sequence (P13612 whole entry, looked up): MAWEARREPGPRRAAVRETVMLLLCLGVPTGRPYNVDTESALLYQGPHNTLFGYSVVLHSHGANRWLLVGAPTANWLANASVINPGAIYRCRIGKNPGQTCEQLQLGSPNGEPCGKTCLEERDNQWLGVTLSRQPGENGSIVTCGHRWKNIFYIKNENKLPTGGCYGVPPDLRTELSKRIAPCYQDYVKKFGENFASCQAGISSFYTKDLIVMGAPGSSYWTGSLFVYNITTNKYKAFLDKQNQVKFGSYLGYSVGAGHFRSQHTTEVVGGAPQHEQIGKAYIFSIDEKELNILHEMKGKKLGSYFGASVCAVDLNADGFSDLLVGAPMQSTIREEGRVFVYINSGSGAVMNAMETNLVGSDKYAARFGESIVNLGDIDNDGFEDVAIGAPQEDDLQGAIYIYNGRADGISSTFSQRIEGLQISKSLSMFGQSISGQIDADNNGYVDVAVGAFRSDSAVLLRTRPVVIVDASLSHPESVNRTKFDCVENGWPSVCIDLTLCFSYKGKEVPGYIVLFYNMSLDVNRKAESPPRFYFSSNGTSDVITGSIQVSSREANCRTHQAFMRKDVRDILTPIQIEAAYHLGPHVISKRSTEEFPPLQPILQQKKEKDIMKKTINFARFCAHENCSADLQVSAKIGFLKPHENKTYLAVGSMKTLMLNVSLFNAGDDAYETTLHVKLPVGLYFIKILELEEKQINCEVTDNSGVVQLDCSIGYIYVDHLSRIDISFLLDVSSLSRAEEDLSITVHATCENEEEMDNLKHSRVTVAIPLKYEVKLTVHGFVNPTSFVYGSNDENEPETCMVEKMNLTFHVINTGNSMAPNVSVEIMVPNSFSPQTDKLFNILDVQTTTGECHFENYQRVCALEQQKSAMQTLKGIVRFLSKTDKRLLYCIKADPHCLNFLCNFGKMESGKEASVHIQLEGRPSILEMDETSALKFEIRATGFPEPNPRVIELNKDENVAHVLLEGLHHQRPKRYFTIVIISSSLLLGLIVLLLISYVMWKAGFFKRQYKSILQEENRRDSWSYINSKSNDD

The nature of assay [8]: superoxide lowering in aged yeast cells, pilot screen, validation compound set (AID 2706;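 active means superoxide response below 65% of plate, a cut near 3 SD across the whole screen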;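 further: yeast exposed to compound for one week at 30 degrees C before staining; 100% = mean of all compound wells on the same plate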). To be noted: S. cerevisiae aging, superoxide DHE fluorescence; at 10 µM; stronger effect = lower value.
The target in assay [9] is Beta-adrenergic receptor kinase 1 (Homo sapiens) (UniProt P25098). As to the kind of experiment: GRK2 binders displacing RNA aptamer, biochemical, validation, human GRK2, bead flow cytometry (AID 488806;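 active means aptamer binding inhibition above 30%, about 3 SD of noise from non-fluorescent compounds; inactive means inhibition at or below 30%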). To be noted: bead-bound GRK2, FAM-aptamer displacement, at 10 µM, stronger effect = higher value.
Beta-adrenergic receptor kinase 1 (Homo sapiens), sequence (P25098 whole entry, looked up): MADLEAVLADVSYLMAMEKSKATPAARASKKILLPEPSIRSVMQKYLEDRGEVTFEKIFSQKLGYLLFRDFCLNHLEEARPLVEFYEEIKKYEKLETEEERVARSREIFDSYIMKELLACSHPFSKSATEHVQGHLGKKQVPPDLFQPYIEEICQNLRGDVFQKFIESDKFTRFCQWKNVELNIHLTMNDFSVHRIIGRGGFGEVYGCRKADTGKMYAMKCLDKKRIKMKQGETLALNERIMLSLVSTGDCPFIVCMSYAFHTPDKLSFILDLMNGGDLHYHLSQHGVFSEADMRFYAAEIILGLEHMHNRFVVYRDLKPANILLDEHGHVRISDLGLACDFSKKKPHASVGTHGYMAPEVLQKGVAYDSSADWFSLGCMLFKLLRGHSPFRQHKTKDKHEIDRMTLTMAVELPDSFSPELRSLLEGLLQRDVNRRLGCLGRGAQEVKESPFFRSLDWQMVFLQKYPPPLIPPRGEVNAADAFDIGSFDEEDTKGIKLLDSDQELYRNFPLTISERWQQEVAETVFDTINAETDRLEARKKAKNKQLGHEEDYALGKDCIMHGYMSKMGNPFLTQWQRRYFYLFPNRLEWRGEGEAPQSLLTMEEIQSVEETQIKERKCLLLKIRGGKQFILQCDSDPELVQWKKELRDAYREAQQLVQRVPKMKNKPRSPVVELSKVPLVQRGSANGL
The target in assay [10] is Beta-2 adrenergic receptor (Homo sapiens) (UniProt P07550). The assay can be described thus: beta2AR agonists driving receptor internalization, pilot screen, cell-based, FAP fluorogen, flow cytometry, validation set (AID 504459).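 Further: agonist-driven loss of surface beta2AR via internalization measured by FAP dye flow cytometry.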 To be noted: Am2.2-beta2AR cells, FAP surface receptor flow cytometry; at 10 µM; stronger effect = higher value.
Beta-2 adrenergic receptor (Homo sapiens), sequence (P07550 whole entry, looked up): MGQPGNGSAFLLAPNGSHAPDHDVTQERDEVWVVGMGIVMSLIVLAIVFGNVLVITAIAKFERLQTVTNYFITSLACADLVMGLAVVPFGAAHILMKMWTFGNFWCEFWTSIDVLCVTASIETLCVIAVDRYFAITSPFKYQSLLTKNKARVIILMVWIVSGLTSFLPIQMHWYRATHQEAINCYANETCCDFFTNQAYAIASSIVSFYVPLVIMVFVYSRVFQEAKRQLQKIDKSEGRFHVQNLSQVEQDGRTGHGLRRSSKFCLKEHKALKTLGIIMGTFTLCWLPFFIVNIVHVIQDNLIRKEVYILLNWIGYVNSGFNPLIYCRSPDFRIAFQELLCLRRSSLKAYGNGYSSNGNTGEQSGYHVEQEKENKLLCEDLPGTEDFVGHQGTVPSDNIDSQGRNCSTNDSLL
Assay [11] has as its target AP-2 complex subunit beta (Homo sapiens) (UniProt P63010). The assay can be described thus: inhibitors of arrestin peptide binding to AP2, pilot screen, biochemical, validation set, GST-AP2 beads, flow cytometry (AID 504541;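 active means inhibition above 54%, about 3 SD of non-fluorescent compounds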;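 further: AP2 carries R879A mutation and is captured from E. coli lysate; bead-bound FITC arrestin peptide fluorescence measuring arrestin peptide binding to AP2; 0% = DMSO wells and 100% = excess unlabeled arrestin peptide control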). To be noted: FITC arrestin peptide, at 10 µM, stronger effect = higher value, AP2 beta2 appendage fragment, R879A mutant.
Assay [12] can be described thus: yeast V-ATPase proton transport modulators, S. cerevisiae, pHLuorin, HTS validation (AID 504600; in the data active means response above about 15%;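 further: plate controls were DMSO for no effect and reference compound for full effect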). To be noted: S. cerevisiae pHLuorin cytosolic pH, at 10 µM, stronger effect = higher value.
Assay [13] relates to anti-desmoglein-3 scFv antibody binding to human DSG3. As to the kind of experiment: inhibitors of anti-DSG3 scFv binding to DSG3, pilot screen, biochemical, validation compound set, bead-based, flow cytometry (AID 588368;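 active means binding below the plate cutoff, the plate median minus 3 SD, with a reading above zero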;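 further: signal is the median channel fluorescence of bead-bound GFP antibody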). To be noted: Protein G beads, DSG3-Fc, scFv-GFP binding, at 10 µM, stronger effect = lower value.
Assay [14] in a line: inhibitors of fungal efflux pumps CDR1, CDR2, MDR1, pilot screen, validation compound set, multiplex, phenotypic (AID 588506;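 active means efflux inhibition above 0.42, the validation set average plus 4 SD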;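 further: Nile Red retained in cells so higher fluorescence means more efflux inhibition; 0 = negative control wells and 1 = enniatin B 25 µM full block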). To be noted: S. cerevisiae pump-expressing triplex, Nile Red efflux flow cytometry; at 10 µM; stronger effect = higher value; the pumps come from Candida albicans.
The target of assay [15] is ATP-binding cassette sub-family B member 6 (Homo sapiens) (UniProt Q9NP58). The assay can be described thus: ABCB6 transporter inhibitors, pilot screen, K562-ABCB6 cells, flow cytometry, validation set (AID 588550;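 active means inhibition above the screen-wide mean plus 3 SD, about 51%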;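 further: 0% = DMSO wells and 100% = benzethonium chloride 70 µM positive control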). To be noted: K562-ABCB6 porphyrin accumulation, 1 h, at 10 µM, stronger effect = higher value.
ATP-binding cassette sub-family B member 6 (Homo sapiens), sequence (Q9NP58 whole entry, looked up): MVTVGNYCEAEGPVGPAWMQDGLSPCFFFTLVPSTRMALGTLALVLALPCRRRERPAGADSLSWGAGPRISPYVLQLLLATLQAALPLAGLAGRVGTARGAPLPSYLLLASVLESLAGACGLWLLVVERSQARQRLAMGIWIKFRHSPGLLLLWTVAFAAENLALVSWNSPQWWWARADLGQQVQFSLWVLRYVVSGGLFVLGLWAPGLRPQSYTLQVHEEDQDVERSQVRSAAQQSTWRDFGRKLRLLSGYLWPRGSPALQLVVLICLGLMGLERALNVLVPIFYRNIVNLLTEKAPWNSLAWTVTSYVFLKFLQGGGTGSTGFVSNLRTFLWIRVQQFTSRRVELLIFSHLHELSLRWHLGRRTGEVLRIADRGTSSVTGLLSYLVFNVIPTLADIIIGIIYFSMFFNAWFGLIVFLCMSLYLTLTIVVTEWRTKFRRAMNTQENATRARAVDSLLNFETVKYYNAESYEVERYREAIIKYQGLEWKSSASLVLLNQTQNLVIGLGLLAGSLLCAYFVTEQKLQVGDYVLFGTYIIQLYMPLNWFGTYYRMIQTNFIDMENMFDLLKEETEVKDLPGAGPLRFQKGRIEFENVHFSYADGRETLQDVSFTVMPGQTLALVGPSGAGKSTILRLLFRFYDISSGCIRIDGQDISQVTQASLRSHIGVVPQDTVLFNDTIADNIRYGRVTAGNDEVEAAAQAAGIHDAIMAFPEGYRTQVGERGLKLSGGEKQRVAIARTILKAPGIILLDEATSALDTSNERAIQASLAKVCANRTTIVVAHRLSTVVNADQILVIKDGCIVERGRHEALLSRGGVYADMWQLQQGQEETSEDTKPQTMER
Assay [16] is described as follows: promoters of myeloid differentiation in arrested cells, primary screen, cell-based, GFP/MAC1 double positive, flow cytometry, validation set (AID 588685;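 active means differentiation response of at least 50%, scaled between solvent and reference control, from cells with both markers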;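 further: compound exposure lasts four days before antibody staining and flow analysis; 0% = DMSO wells and 100% = 5 µM fulvestrant positive control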). To be noted: ER-HoxA9 marrow cells, stronger effect = higher value, normalized: vehicle 0, fulvestrant 100.

Results filed as inconclusive are left out. Activity calls are given as the source filed them.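 How the source made its calls, unless noted: active means percent response above 42, roughly 3 SD of non-fluorescent test compounds; inactive means the rest.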

AP-2 complex subunit beta (Homo sapiens), sequence (P63010 whole entry, looked up, the tested form may be a part, one chain of several): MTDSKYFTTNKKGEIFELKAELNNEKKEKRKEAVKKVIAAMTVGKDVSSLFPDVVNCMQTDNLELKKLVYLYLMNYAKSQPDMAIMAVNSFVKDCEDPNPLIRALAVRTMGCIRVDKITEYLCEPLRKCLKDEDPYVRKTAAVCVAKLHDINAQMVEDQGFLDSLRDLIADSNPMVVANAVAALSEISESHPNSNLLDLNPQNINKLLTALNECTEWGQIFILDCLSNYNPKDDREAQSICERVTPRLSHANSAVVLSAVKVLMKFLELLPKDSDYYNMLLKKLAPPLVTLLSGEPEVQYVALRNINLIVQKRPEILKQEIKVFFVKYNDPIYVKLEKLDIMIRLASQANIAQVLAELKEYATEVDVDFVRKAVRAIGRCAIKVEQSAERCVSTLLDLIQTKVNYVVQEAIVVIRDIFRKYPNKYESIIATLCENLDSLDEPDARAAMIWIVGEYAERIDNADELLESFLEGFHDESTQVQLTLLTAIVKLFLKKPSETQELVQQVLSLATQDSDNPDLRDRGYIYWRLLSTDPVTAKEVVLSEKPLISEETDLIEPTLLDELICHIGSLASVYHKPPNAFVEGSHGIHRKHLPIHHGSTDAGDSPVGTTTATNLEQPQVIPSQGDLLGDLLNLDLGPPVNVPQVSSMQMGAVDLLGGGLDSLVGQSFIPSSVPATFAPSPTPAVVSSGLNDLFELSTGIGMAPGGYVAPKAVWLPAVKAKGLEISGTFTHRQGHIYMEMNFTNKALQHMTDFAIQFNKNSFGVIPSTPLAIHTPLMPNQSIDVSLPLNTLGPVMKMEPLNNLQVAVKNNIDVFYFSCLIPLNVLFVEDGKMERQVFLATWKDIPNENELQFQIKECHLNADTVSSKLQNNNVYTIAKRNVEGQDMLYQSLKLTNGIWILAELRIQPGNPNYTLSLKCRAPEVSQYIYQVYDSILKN

Regarding `CC(=O)CC(c1ccc([N+](=O)[O-])cc1)c1c(O)c2ccccc2oc1=O` (stereo not given), in [1], the percent of DMSO control GFP was 107% (inactive). Further, the values for the GFP response vs DMSO in assay [2] and in assay [4] were 105% (inactive) and 118% (inactive), respectively. Besides, the percent response of DMSO control in assay [3] was 105% (inactive). For the same compound, the GFP response, % of DMSO in [5] was 114% (inactive). The compound further yielded a double positive events in assay [6] of 60.4%. In assay [6], the vesicle binding response was 115% (inactive). In addition, the inhibition (as a rule, the relative decrease from the control value, in per cent) was -5.11% (inactive) in assay [7], 1.39% (inactive) in assay [11] and 2% (inactive) in assay [15]. In addition, the superoxide response (% of plate) in assay [8] is 105% (inactive). The aptamer binding inhibition in assay [9] is -1% (inactive). For the same compound, the response in assay [10] was -6.11% (inactive); in assay [12], 1.39% (inactive). The binding (% of control) in assay [13] was 99% (inactive). Moreover, the efflux inhibition (fraction of control) in assay [14] is 0.4 (inactive). Besides, the differentiation response in assay [16] was -11.9% (inactive).

Consider `CCOc1ccc2nc(S(N)(=O)=O)sc2c1`, for which, in [1], the percent of DMSO control GFP was 101% (inactive). Besides, the GFP response vs DMSO is 104% (inactive) in assay [2] and 100% (inactive) in [4]. In addition, the percent response of DMSO control in assay [3] is 99.7% (inactive). The GFP response, % of DMSO in [5] is 103% (inactive). Further, in assay [6], the double positive events was 55.1%. The vesicle binding response in [6] was 103% (inactive). The results for the inhibition in [7], in [11] and in [15] were 0.25% (inactive), -2.81% (inactive) and 7% (inactive), respectively. Moreover, the superoxide response (% of plate) in [8] is 102% (inactive). Moreover, the aptamer binding inhibition in assay [9] was 5% (inactive). Moreover, the response in assay [10] was 3.56% (inactive); in assay [12] it was -4.65% (inactive). The binding (% of control) in assay [13] was 101% (inactive). Further, the efflux inhibition (fraction of control) in [14] was -0.29 (inactive). For the same compound, in [16], the differentiation response was -13.3% (inactive).

On to `CCOC(=O)C1C(=O)OC(C)(C)C1C(C)C(=O)c1ccc(C)cc1` (stereo not given), for which, in assay [1], the percent of DMSO control GFP was 100% (inactive). For the same compound, the GFP response vs DMSO in assay [2] was 103% (inactive); in [4], 110% (inactive). Further, in assay [3], the percent response of DMSO control was 93.1% (inactive). The GFP response, % of DMSO in [5] is 116% (inactive). The compound also had a double positive events in [6] of 61.9%. Moreover, the vesicle binding response in [6] was 218% (inactive). In addition, the inhibition is -6.23% (inactive) in assay [7], -19% (inactive) in assay [11] and 5% (inactive) in assay [15]. Moreover, in assay [8], the superoxide response (% of plate) was 118% (inactive). Also, in assay [9], the aptamer binding inhibition is 3% (inactive). The response was -17.2% (inactive) in assay [10] and -5.62% (inactive) in assay [12]. For the same compound, the binding (% of control) in assay [13] was 102% (inactive). The efflux inhibition (fraction of control) in assay [14] is -0.09 (inactive). Also, the differentiation response in assay [16] was 13.7% (inactive).

In the case of `CC1=NS(=O)(=O)c2cc(Cl)ccc2N1`, the percent of DMSO control GFP in assay [1] is 98.8% (inactive). The GFP response vs DMSO in assay [2] was 105% (inactive); in [4], 84.1% (inactive). For the same compound, in assay [3], the percent response of DMSO control is 93.1% (inactive). The GFP response, % of DMSO in assay [5] was 97% (inactive). The same compound returned a double positive events in assay [6] of 63.9%. The vesicle binding response in assay [6] was 964% (inactive). Further, the inhibition in assay [7] was -3.57% (inactive); in assay [11], 14.6% (inactive); in assay [15], 4% (inactive). Moreover, the superoxide response (% of plate) in assay [8] is 104% (inactive). For the same compound, the aptamer binding inhibition in assay [9] is 3% (inactive). Further, the results for the response in [10] and in assay [12] were -5.04% (inactive) and -1.96% (inactive), respectively. In addition, the binding (% of control) in [13] was 101% (inactive). For the same compound, the efflux inhibition (fraction of control) in assay [14] was -0.1 (inactive). For the same compound, the differentiation response in assay [16] is 34.5% (inactive).

In the case of `COc1ccc2cc([C@H](C)C(=O)O)ccc2c1`, in assay [1], the percent of DMSO control GFP was 103% (inactive). Also, the GFP response vs DMSO in assay [2] was 93% (inactive); in [4], 77.7% (inactive). Moreover, the percent response of DMSO control in [3] is 99.6% (inactive). Moreover, in [5], the GFP response, % of DMSO was 91.7% (inactive). The double positive events in assay [6] turned out to be 70.5%. Besides, the vesicle binding response in assay [6] is 222% (inactive). Moreover, the inhibition in [7] was 2.3% (inactive); in assay [11] it was -13.8% (inactive); in [15], 6% (inactive). In [8], the superoxide response (% of plate) is 91% (inactive). In addition, the aptamer binding inhibition in assay [9] was 5% (inactive). In addition, the response in [10] was 15.2% (inactive); in assay [12] it was -6.97% (inactive). Also, in assay [13], the binding (% of control) was 99.3% (inactive). The efflux inhibition (fraction of control) in assay [14] was 0.08 (inactive). Moreover, the differentiation response in [16] is -12% (inactive).
